In PubChem BioAssay (EPA / NIEHS) one finds outcome and AC50 data, which are given here for 40 compounds.

SMILES strings stand for the structures. The source made the active and inactive calls. Rule for the calls: active = hit-call score of the fitted dose curve at least 0.9, where 1 is the maximum; inactive = score below 0.9.

The nature of this experiment: ATG_PBREM_CIS: Attagene CIS-FACTORIAL HepG2 Assay for human Phenobarbital-responsive Enhancer Module (PBREM) (AID 2282955). Particulars: HepG2 PBREM cis-reporter, Attagene multiplexed transcription; actives raise or lower the signal. As to the method: ATG_CIS is a cell-based, multiplexed-readout assay that uses HepG2, a human liver cell line, with measurements taken at 24 hours after chemical dosing in a 24-well plate.ATG_PBREM_CIS is one of 52 assay component(s) measured or calculated from the ATG_CIS assay. It is designed to make measurements of mRNA induction, a form of inducible reporter, as detected with fluorescence intensity signals by Reverse transcription polymerase chain reaction (RT-PCR) and Capillary electrophoresis technology.Data from the assay component ATG_PBREM_CIS was analyzed into 1 assay endpoint. This assay endpoint, ATG_PBREM_CIS, was analyzed with bidirectional fitting relative to DMSO as the negative control and baseline of activity. Using a type of inducible reporter, measures of mRNA for gain or loss-of-signal activity can be used to understand the reporter gene at the transcription factor-level as they relate to the gene NR1I3. Furthermore, this assay endpoint can be referred to as a primary readout, because this assay has produced multiple assay endpoints where this one serves a reporter gene function. To generalize the intended target to other relatable targets, this assay endpoint is annotated to the nuclear receptor intended target family, where the subfamily is non-steroidal.
Human liver HepG2 cells are transiently transfected with multiple reporter transcription units (MRTUs) in 6-well plates using FuGene 6 reagent (Roche; 3 ml FuGene/1 mg DNA). The MRTU constructs are regulated by a cis-regulating element (promoter). […] A major difference between the CIS and TRANS system is that in CIS activities of endogenous TFs are measured, whereas the TRANS assay evaluates changes in activities of exogenous, chimeric NR-Gal4 proteins. […] At the end of 24 hour incubation, total RNA was isolated using TriZol reagent (Invitrogen). The isolated RNA is then reverse-transcribed using oligo(dT) primer and Mo-MLV reverse transcriptase (Invitrogen) with DNAse I (Ambion) treatment for 30 min. The one-tenth of the produced cDNA was amplified by PCR using Taq DNA polymerase (Invitrogen) and two reporter sequence-specific primers. The PCR products were fluorescently labeled by primer extension with 6-arboxyfluorescein (6-FAM) 5'-labeled reporter sequence-specific primer (2 min at 95 C, 20 s at 68 C and 10 min at 72 C) and these products were digested with 5U of HpaI (New England Biolabs) for 2h at 37 C. The fragments were purified using Qiaquick PCR columns (Qiagen), analyzed on an ABI 3130xL genetic analyzer (Applied Biosystems) with peak positions identified by using a set of X-rhodamine (ROX)-labeled MapMarker1000 molecular weight standards (BioVentures). The raw capillary electrophoresis data was processed using Attagraph software (Attagene).
Take `COc1ccccc1C=O`: the outcome was inactive.
Take `CCN=C1C=CC(=C(c2ccc(N(CC)CC)cc2)c2ccc(N(CC)CC)cc2)c2ccccc21`: the AC50 (in general, the concentration at which the activity in the assay is half-maximal) was 0.0478 µM (active).
For `O=C(Cl)C(F)(F)C(F)(F)C(F)(F)C(F)(F)C(F)(F)C(F)(F)F`, the outcome was inactive.
As to `Cc1ccc(O)cn1`, the result was inactive.
As for `CCOC(=O)CC(=O)C(F)(F)C(F)(F)F`, the outcome was inactive.
Consider `CC(O)C#CC(C)O` (stereo not given), for which the outcome was inactive.
The same measure, in the same setting: as for `OCC(F)(F)C(F)(F)C(F)(F)C(F)(F)C(F)(F)C(F)(F)CO`, the entry is “inactive”; as for `O=C(c1ccccc1)c1ccc(O)cc1O`, “inactive”.
Take `Cc1cc(C)c(O)c(C(C)(C)C)c1`: the result was inactive.
Still for that read-out and setting: as for `Cc1ccc2c(c1)OCC(=O)CO2`, the entry is “inactive”.
With `CC(=O)CCC(C)C`, the outcome was inactive.
For the compound `CCC/C=C/CO`, the result was inactive.
For the compound `O=C1c2c(O)ccc(Nc3ccc(CCO)cc3)c2C(=O)c2c([N+](=O)[O-])ccc(O)c21`, the AC50 was 38.6 µM (active).
For `N#Cc1ccccc1O`, the result was inactive.
In the case of `COCCOCCC[Si](C)(O[Si](C)(C)C)O[Si](C)(C)C`, the AC50 was 8.38 µM (active).
For the compound `C=C(C)C(=O)OCC(F)(F)C(F)(F)C(F)(F)C(F)F`, the outcome was inactive.
As to `CC(C)=CCCC(C)O` (stereo not given), the result was inactive.
Turning to `OC(O)C(F)(F)C(F)(F)F`, the result was inactive.
On the same count and under the same terms, as for `COC(F)(C(F)F)C(F)(F)F` (stereo not given), the entry is “inactive”.
As for `OCC(F)(F)C(F)(F)C(F)(F)C(F)(F)C(F)(F)C(F)(F)C(F)(F)C(F)(F)CO`, the result was inactive.
Consider `CCc1cccc(C)c1N(C(=O)C(=O)O)C(C)COC` (stereo not given), for which the outcome was inactive.
As to `C=CC(=O)OCC(F)(F)C(F)(F)C(F)(F)C(F)(F)C(F)(F)C(F)(F)C(F)(F)C(F)F`, the outcome was inactive.
Regarding `CC(C)(C)c1cc(CCC(=O)NCCCCCCNC(=O)CCc2cc(C(C)(C)C)c(O)c(C(C)(C)C)c2)cc(C(C)(C)C)c1O`, the outcome was inactive.
On to `CCN(CC)c1ccc2c(c1)Oc1cc(N(CC)CC)ccc1C21OC(=O)c2ccccc21`, for which the outcome was inactive.
For the compound `Cc1cccc(C)n1`, the outcome was inactive.
With `CCc1ccc(C)nc1`, the result was inactive.
Turning to `COCCC(=O)OC`, the outcome was inactive.
Still for that read-out and setting: as for `Brc1nc2ccccc2s1`, the entry is “inactive”.
Consider `Cc1cc(=O)[nH]c(C(C)C)n1`, for which the outcome was inactive.
In the case of `Nc1cccnc1N`, the outcome was inactive.
Consider `O=C(O)C(F)(F)C(F)(F)C(F)(F)OC(F)(C(F)(F)F)C(F)(F)F`, for which the outcome was inactive.
On the same count and under the same terms, as for `OCC(O)CC(F)(F)C(F)(F)C(F)(F)C(F)(F)C(F)(F)C(F)(F)C(F)(F)C(F)(F)F` (stereo not given), the entry is “inactive”; as for `CCCCCC/C=C/CCCCCCCC(=O)O`, “inactive”; as for `O=C1c2ccccc2C(=O)c2c(Cl)cccc21`, “inactive”.
Turning to `CC(=O)C=O`, the outcome was inactive.
Turning to `CC1=CCC2C(=O)OC(=O)C2C1` (stereo not given), the outcome was inactive.
Take `O=C(O)C(F)(F)C(F)(F)C(F)(F)C(F)(F)C(F)(F)C(F)(F)C(F)F`: the result was inactive.
Turning to `CCCCCCCCCCCCCCCCC`, the result was inactive.
The same measure, in the same setting: as for `OCC(F)(F)C(F)(F)C(F)(F)CO`, the entry is “inactive”; as for `Oc1ccc2c(c1)CCC2`, “inactive”.
